The source of these data is PubChem BioAssay (Tox21).

Molecules are shown by their SMILES. Several values for one entry are separate records, joined by “and”; a condition that tells them apart may be missing. Equal values may be shown once. Inconclusive results are not listed. More than one record can exist for a structure, and the calls need not agree. Activity calls are given as the source filed them. Calls come from the whole dose curve; as a rule, active = well fitted curve in the direction sought with a large enough effect in the repeat runs; inconclusive = weak or mixed curves; inactive = no such curve, though single readings can be large; an effect the other way counts as inactive or inconclusive.

A short description of experiment [1]: Human pregnane X receptor (PXR) small molecule agonists, qHTS cell viability counter screen (AID 1346977). Note: nearly all actives have a fitted effect of over 50% in size. The essentials: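 Tox21 qHTS format; PXR-Luc HepG2, 2,000/well, charcoal-stripped FBS 5%. Cpd exposure 24hr. Read: CellTiter-Fluor fluorescence, multiplexed with luciferase.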
Experiment [2] in a line: Caspase-3/7 induction in HepG2 cells by small molecules, qHTS assay (AID 1346978). Note: nearly all actives have a fitted effect of over 15% in size. The essentials: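 Wild-type HepG2 cells (2,000/well) were settled 5 h at 37 C, 5% CO2, then exposed to compounds in DMSO for 17 h. Caspase-3/7 activity was read by luminescence 30 min after adding Caspase-Glo 3/7 reagent at room temperature.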
Experiment [3] in a line: Caspase-3/7 induction in CHO-K1 cells by small molecules, qHTS cell viability counter screen (AID 1346979). Note: nearly all actives have a fitted effect of over 35% in size. The essentials:
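CellTiter-Fluor viability check, qHTS format: wild-type CHO-K1, 16hr compound treatment, 1hr reagent incubation, fluorescence read.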

A short description of experiment [4]: Caspase-3/7 induction in CHO-K1 cells by small molecules, qHTS assay (AID 1346980). Note: nearly all actives have a fitted effect of over 15% in size. The essentials: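 Wild-type cells were seeded at 1,500 per well and settled 5 hr at 37 C, 5% CO2, then exposed to DMSO-dissolved compounds for 17 hr. Caspase-Glo 3/7 reagent was added, and luminescence was read after 30min at room temperature.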
Experiment [5] can be described thus: Caspase-3/7 induction in HepG2 cells by small molecules, qHTS cell viability counter screen (AID 1346981). Note: nearly all actives have a fitted effect of over 30% in size. The essentials: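 The parent HepG2 line is plated at 2,000 cells per well and rested 5 hr before compound pinning from DMSO stocks. Following a 16-hr treatment at 37 C, a fluorogenic live-cell substrate (CellTiter-Fluor) reports viability after 1 hr.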
In experiment [6] the target is Nuclear receptor subfamily 1 group I member 2 (Homo sapiens) (UniProt O75469). Description: Human pregnane X receptor (PXR) small molecule agonists, qHTS assay (AID 1346982). Note: nearly all actives have a fitted effect of over 35% in size. The method, boiled down:
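After plating in 5% charcoal-stripped FBS and a 5 hr rest, PXR-Luc HepG2 cells received compounds in DMSO. Following 24 hr at 37 C, ONE-Glo was added and light output read.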

Experiment [7] addresses Cytochrome P450 2D6 (Homo sapiens) (UniProt P10635). Description: Cytochrome P450 Family 2 Subfamily D Member 6 (CYP2D6) small molecule antagonists: luciferase reporter qHTS assay (AID 1671196). Note: nearly all actives have a fitted effect of over 50% in size. The method, boiled down:
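Quantitative HTS of Tox21 chemicals against CYP2D6 using a luminescent proluciferin substrate. After NADPH addition, 1 h room-temperature reaction; luminescence recorded 20 min post detection reagent.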
Potency is the fitted concentration of half-maximal effect.

Sequence of Nuclear receptor subfamily 1 group I member 2 (Homo sapiens) (O75469 whole entry, looked up): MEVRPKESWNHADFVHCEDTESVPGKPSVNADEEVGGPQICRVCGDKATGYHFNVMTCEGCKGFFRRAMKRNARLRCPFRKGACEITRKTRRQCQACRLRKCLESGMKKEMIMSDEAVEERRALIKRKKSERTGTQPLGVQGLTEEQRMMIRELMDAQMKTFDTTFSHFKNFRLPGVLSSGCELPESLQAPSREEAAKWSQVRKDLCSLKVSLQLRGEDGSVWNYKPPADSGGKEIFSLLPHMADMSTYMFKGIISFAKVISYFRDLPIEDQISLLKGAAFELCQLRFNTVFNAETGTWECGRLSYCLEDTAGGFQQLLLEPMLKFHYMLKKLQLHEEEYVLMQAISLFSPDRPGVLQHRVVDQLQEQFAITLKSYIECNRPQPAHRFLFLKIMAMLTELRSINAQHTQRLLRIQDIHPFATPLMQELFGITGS
Sequence of Cytochrome P450 2D6 (Homo sapiens) (P10635 whole entry, looked up): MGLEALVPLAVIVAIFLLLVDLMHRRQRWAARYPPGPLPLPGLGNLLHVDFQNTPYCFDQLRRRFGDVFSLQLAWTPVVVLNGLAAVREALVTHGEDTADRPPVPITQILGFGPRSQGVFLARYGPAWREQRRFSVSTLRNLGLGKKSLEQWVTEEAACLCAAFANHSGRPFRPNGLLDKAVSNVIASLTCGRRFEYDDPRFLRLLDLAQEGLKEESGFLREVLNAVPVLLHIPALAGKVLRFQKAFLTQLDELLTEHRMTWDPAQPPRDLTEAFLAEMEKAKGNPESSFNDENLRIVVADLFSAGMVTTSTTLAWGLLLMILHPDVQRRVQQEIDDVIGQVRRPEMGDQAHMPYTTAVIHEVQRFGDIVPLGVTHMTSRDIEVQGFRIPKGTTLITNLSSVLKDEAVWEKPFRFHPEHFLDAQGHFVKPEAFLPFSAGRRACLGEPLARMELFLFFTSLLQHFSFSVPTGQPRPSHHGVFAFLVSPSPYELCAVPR

Turning to `Cc1ccc(C(=O)O)o1`, the Potency result in experiment [1], in experiment [2], in experiment [3], in experiment [4], in experiment [5] and in experiment [6] was “inactive” in each case. The Potency entry in experiment [7] was “inactive”.

For `CCCCCC/C=C/CCCCCCCC(=O)O`, the Potency result in experiment [1], in experiment [2], in experiment [3], in experiment [4], in experiment [5] and in experiment [6] was “inactive” throughout. Further, the Potency entry in experiment [7] was “inactive”.

With `ClC1=C(Cl)C(Cl)(Cl)C(Cl)=C1Cl`, the Potency result in experiment [1], in experiment [2], in experiment [3], in experiment [5], in experiment [6] and in experiment [7] was “inactive” each time. For the same molecule, the Potency result in experiment [4] is “inactive and 68.6 µM (active)”.

Turning to `CCCCC(CC)COC(=O)CCCCCCCC(=O)OCC(CC)CCCC` (stereo not given), the Potency entry in experiment [1], in experiment [2], in experiment [4] and in experiment [5] was “inactive” each time. Further, the Potency in experiment [3] is 43.3 µM (active) and inactive; in experiment [6] it was 24.3 µM (active) and inactive; in experiment [7], 71 µM (active) and inactive.

As for `CC1=CC[C@H]2C[C@@H]1C2(C)C`, the Potency entry in experiment [1], in experiment [2], in experiment [3], in experiment [4], in experiment [5] and in experiment [6] was “inactive” in each case. In experiment [7], the Potency entry was “inactive”.

In the case of `O=S(=O)(O)c1cc(S(=O)(=O)O)c2c(N=Nc3ccccc3)c(O)ccc2c1`, the Potency in experiment [1] is 39.8 µM (active) and 54.5 µM (active); in experiment [3], 54.7 µM (active) and 34.4 µM (active); in experiment [5], 54.7 µM (active) and 54.5 µM (active). Besides, the Potency entry in experiment [2], in experiment [4], in experiment [6] and in experiment [7] was “inactive” each time.

As to `C=C(C)C(=O)OCCCCCC`, the Potency entry in experiment [1], in experiment [2], in experiment [3], in experiment [4], in experiment [5] and in experiment [6] was “inactive” each time. Besides, the Potency result in experiment [7] was “inactive”.

For the molecule `CCCCC(CC)C(=O)OCCOCCOCCOC(=O)C(CC)CCCC` (stereo not given), the Potency result in experiment [1], in experiment [2], in experiment [3], in experiment [4], in experiment [5] and in experiment [6] was “inactive” each time. For the same molecule, the Potency entry in experiment [7] was “inactive”.

Regarding `NCCc1ccc(O)c(O)c1`, the Potency in experiment [1] was 30.7 µM (active); in experiment [3], 61.3 µM (active) and inactive; in experiment [5], 68.8 µM (active) and inactive; in experiment [7], 63.5 µM (active) and inactive. For the same molecule, the Potency result in experiment [2], in experiment [4] and in experiment [6] was “inactive” in each case.

As for `OC1CCCC1`, the Potency result in experiment [1], in experiment [2], in experiment [3], in experiment [4], in experiment [5] and in experiment [7] was “inactive” in each case. In experiment [6], the Potency is 30.6 µM (active) and inactive.

As for `OCCOCCOCCOCCO`, the Potency entry in experiment [1], in experiment [2], in experiment [3], in experiment [4], in experiment [5] and in experiment [6] was “inactive” throughout. In addition, in experiment [7], the Potency result was “inactive”.

For `CCCCCCCCCCCCOCC1CO1` (stereo not given), the Potency entry in experiment [1], in experiment [2], in experiment [3], in experiment [4], in experiment [5] and in experiment [6] was “inactive” throughout. Also, in experiment [7], the Potency result was “inactive”.

`COCC(=O)O`: the Potency entry in experiment [1], in experiment [2], in experiment [3], in experiment [4], in experiment [5] and in experiment [6] was “inactive” each time. In addition, in experiment [7], the Potency entry was “inactive”.

As to `O=C(O)c1ccc([N+](=O)[O-])cc1`, the Potency entry in experiment [1], in experiment [2], in experiment [3], in experiment [4], in experiment [5] and in experiment [6] was “inactive” in each case. Besides, the Potency entry in experiment [7] is “inactive”.

On to `Cc1cc(=O)[nH]c(C(C)C)n1`, for which the Potency result in experiment [1], in experiment [2], in experiment [3], in experiment [4], in experiment [5] and in experiment [6] was “inactive” each time. Also, the Potency entry in experiment [7] was “inactive”.

For the molecule `O=S(=O)(Oc1ccc(Cl)cc1Cl)c1ccccc1`, the Potency result in experiment [1], in experiment [2], in experiment [3], in experiment [4] and in experiment [5] was “inactive” each time. Also, the Potency in experiment [6] is 49.4 µM (active) and 54.5 µM (active); in experiment [7], 64.4 µM (active) and 63.3 µM (active).

Take `Cc1ccc(C)c(C)c1`: the Potency entry in experiment [1], in experiment [2], in experiment [3], in experiment [4], in experiment [5] and in experiment [6] was “inactive” each time. Further, the Potency entry in experiment [7] is “inactive”.

Take `CCCCCCCCCC(=O)O`: the Potency entry in experiment [1], in experiment [2], in experiment [3], in experiment [4], in experiment [5] and in experiment [6] was “inactive” in each case. Besides, in experiment [7], the Potency entry was “inactive”.

Regarding `CC1COc2ccccc2N1C(=O)C(Cl)Cl` (stereo not given), the Potency in experiment [1] is 39.8 µM (active); in experiment [3], 27.3 µM (active) and 30.6 µM (active); in experiment [5], 61 µM (active) and 27.3 µM (active); in experiment [6], 61 µM (active) and 54.4 µM (active); in experiment [7], 15.9 µM (active) and inactive. Also, the Potency entry in experiment [2] and in experiment [4] was “inactive” throughout.

Take `CCC(C)C=O` (stereo not given): the Potency entry in experiment [1], in experiment [2], in experiment [3], in experiment [4], in experiment [5] and in experiment [6] was “inactive” throughout. In experiment [7], the Potency entry is “inactive”.

On to `O=[N+]([O-])c1cccc(Cl)c1`, for which the Potency result in experiment [1], in experiment [2], in experiment [3], in experiment [4], in experiment [5] and in experiment [6] was “inactive” throughout. Further, the Potency entry in experiment [7] was “inactive”.

For the molecule `COC(=O)c1ccc(C(=O)OC)cc1`, the Potency in experiment [1] is 7.08 µM (active) and inactive; in experiment [2], 9.82 µM (active) and inactive; in experiment [3] it was 780 nM (active) and inactive; in experiment [6], 2.2 µM (active) and inactive. The Potency result in experiment [4], in experiment [5] and in experiment [7] was “inactive” throughout.

As for `O=[N+]([O-])c1cc(N(CCO)CCO)ccc1NCCO`, the Potency in experiment [1] is 30.6 µM (active); in experiment [3], 27.3 µM (active) and 30.6 µM (active); in experiment [5], 30.6 µM (active) and 48.6 µM (active); in experiment [7], 39.8 µM (active) and 31.7 µM (active). Moreover, the Potency entry in experiment [2], in experiment [4] and in experiment [6] was “inactive” throughout.

In the case of `O=Nc1ccc(O)cc1`, the Potency result in experiment [1], in experiment [2], in experiment [4], in experiment [5] and in experiment [6] was “inactive” each time. Also, the Potency is 47.4 µM (active) and inactive in experiment [3]; 39 µM (active) in experiment [7].

`c1ccc2[nH]cnc2c1`: the Potency entry in experiment [1], in experiment [2], in experiment [3], in experiment [4], in experiment [5] and in experiment [6] was “inactive” in each case. Also, the Potency entry in experiment [7] was “inactive”.
